Data reported in the supplement of paper PMC12632987.

T1: USP38, Q8NB14
T1 chain: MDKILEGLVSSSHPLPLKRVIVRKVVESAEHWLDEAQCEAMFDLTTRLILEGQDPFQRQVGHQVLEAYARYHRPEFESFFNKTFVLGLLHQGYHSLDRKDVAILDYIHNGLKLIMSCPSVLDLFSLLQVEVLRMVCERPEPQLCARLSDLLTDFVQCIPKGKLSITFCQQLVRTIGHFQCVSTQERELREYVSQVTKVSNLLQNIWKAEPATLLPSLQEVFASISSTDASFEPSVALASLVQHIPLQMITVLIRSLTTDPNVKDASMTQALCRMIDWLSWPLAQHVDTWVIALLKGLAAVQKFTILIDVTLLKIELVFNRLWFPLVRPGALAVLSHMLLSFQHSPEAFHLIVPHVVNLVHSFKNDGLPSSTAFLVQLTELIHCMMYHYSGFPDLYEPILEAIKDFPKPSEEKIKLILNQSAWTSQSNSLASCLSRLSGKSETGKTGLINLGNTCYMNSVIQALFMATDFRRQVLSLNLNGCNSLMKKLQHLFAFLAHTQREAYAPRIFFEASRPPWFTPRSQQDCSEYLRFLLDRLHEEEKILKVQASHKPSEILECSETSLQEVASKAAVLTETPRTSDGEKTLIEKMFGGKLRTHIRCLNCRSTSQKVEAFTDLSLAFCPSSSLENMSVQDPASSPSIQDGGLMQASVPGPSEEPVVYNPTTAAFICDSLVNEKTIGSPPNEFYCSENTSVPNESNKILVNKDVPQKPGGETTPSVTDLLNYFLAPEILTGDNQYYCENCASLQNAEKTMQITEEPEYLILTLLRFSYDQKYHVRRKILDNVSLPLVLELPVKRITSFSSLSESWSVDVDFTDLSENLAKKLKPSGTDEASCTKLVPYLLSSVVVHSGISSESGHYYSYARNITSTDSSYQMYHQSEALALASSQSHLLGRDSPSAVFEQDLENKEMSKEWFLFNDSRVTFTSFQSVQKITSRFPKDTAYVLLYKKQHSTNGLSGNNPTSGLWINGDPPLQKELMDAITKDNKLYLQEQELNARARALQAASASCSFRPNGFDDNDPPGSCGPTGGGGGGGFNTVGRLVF

B1: usp_38_diff_out_14_2_86 (protein)
chain: AEEELKKKTEETKKKLKEGIELAKKIKEEVKKDPSKAEELRKKLFEKHDEIGDKVGELAKLIEEHKEIPALRKEAVKEVNELLTEYTKALLEALEELAKA
B2: usp_38_diff_out_14_2_92 (protein)
chain: GKEKLEEKFKETKEKLKEAIKKAKELKKEVKKDPSKAEEAREELFKAWDEAGDKVGELEKLLRENPEYKELNKKIKEEVNKLITELTEAALEALEEIAKA
B3: usp_38_diff_out_14_2_94 (protein)
chain: GEEELKKKYEETLKVLEEAIKEAKKIKEEVKKDPSIAEEKRKELFEKWDEAADKVGELQKLLEENPEHKELNKKIIEEVNKKITELTKAALEALEELAKA
B4: usp_38_diff_out_14_2_84 (protein)
chain: MEEEIKKKTKETLKKIEEAIKRAKELKERVKKDPSLKEKAREELFKEWDEAADKVGELEKLLRENKENPELNKKAREEVNKKLTELTEVALETLELIAEV
B5: usp_38_diff_out_14_2_80 (protein)
chain: AEEKLKKATEETLKVLKEAIKKAKELKKEVEADPSLAEKAREELLKAWDKAGDAVGALNKLIEENKEAKETRKKATEEVNKAIDELTKEVLEALQTAAEA
B6: usp_38_diff_out_14_2_83 (protein)
chain: MEEEIKEKTKETLEEIEKAIKELKELEKEVKKDPSKKEEAYKKAFEKWDKAADKVGELEKLLRENKENPELNKKAKEEINEKLTKLTEEALKLLETIAEV
B7: usp_38_diff_out_14_2_82 (protein)
chain: AVEKIKKATEETLKVLEEAIKKFKELKKEVEADPSKAEEARKEILKAWDKAGDAVGALNKLIEENPEAKEENKEATKKVNEALTKLTKEALEALQAAAEA
B8: usp_38_diff_out_14_2_81 (protein)
chain: AEEELKAATEKTLAVLDDAIKAAKELTKEVKKDPSLAEKAREKLLEEWDKAGDAVGELEKLILENKEAKETNKEAREKVNKKLDELTKAFLEALETAAEA
B9: usp_38_diff_out_14_2_90 (protein)
chain: GEEELKKKYEETKKTLEEAIKKAKELKEEVKKDPSKAEEARKRLFEEWDKAADKVGELEKLIRENPEHKELNKKIIEEVNKLITELTKAALEALEAIAEA
B10: usp_38_diff_out_14_2_97 (protein)
chain: GKEELEKKFKETKKVLEEAIKKAKELKKEVEKDPSKAEEARKKLFEAWDKAADKVGELQKLLEENPEYKELNKKIIEEVNKLLTELTKAALEALELIAEA
B11: usp_38_diff_out_14_2_89 (protein)
chain: GEEELEKKTKETLEKLEELIELAKKIKEEVEKDPSKAEELRKELFKKWDEVGEKVGELAKLIEEHKELPELNKKAVKEVNEKLSEATKEILEALELLAEA
B12: usp_38_diff_out_14_2_95 (protein)
chain: GEEELKKAAKETKEVLKKAIEEAKELEKKVKEDPSQAEQARKELFKKWDEAGDAVGKLEKLLRENPEHKELNKKIIEEVNKLINELTKAALKALETLAEA
B13: usp_38_diff_out_14_2_87 (protein)
chain: AEEELKKATKETLKKLEEHIKLAKELAERVKKDPSTAEQAREELFASWDEVGDKVGALAKLIEENKEIPELRKKAIEEVNKKLTEATEATLAALELLAEA
B14: usp_38_diff_out_14_2_88 (protein)
chain: AEEELKKATEETLKKLEEGIKLAKELTKKVKEDPSQAEKAREELFKKHDEIGDAVGRLAKLIEEHKEIPALNKEAVEEVNKKLTEYTEETLKALELLAEA
B15: usp_38_diff_out_14_2_93 (protein)
chain: GEEELKKLFEETKKVLEEAIKRAEELTKEVKADPSQAEKARKELFKAWDEAGDKVGELQKKIEENKEHKELNKKIIKEVNELITKLTEAALAALEEIAAA
B16: usp_38_diff_out_14_2_85 (protein)
chain: AEEKIKKATEKTLKKLEEAIKLAKELKEEVKKDPSKAEKAREELFKKWDEVGDAVGELAKLLEENKEIPALNKEANEKVNEKLTELTKATLEALEELAEA

Target: T1, USP38, Q8NB14
Test: median log2 fold change of GCK-ALFA target abundance (FLAG IP / Myc IP barcode read proportion) (log2 ratio); each designed protein is fused to an ALFA-tag nanobody in HEK293 cells to bring the named protein to FLAG-tagged glucokinase (GCK); Myc marks an untargeted standard; higher = target protein stabilised (more abundant)
Conditions: target protein: 3xFLAG-MCP-GCK-ALFA reporter; HEK293 landing pad (RPLP)
Method in brief: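 The readout is target abundance, the per-binder median log2 ratio of FLAG to Myc barcode read proportions. It came from HEK293 landing-pad cells carrying a recombined ALFA-nanobody-fused binder library, induced with 2 μg mL^−1 doxycycline and transfected with a plasmid for a FLAG-tagged target and a Myc-tagged standard. After 48 h, lysates were immunoprecipitated with anti-FLAG and anti-Myc, and circular RNA barcodes were reverse transcribed, amplified and sequenced. Each barcode needed a proportion of at least 10^−7 in both replicates and each binder at least 3 barcodes per replicate, a pseudocount of 10^−6 was added, and the replicates were pooled.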

Q: For B1, which “median log2 fold change” value is on record?
A: Its value is -0.431.

Q: Which “median log2 fold change” value does the source give for B2 here?
A: The value was -0.436.

Q: B3 was tested. Which “median log2 fold change” value did it give?
A: Its value is 0.0575.

Q: For B4, which “median log2 fold change” value is on record?
A: The value was -0.366.

Q: For B5, which “median log2 fold change” value is on record?
A: Its value is -0.879.

Q: For B6, which “median log2 fold change” value is on record?
A: The value was -0.316.

Q: For B7, which “median log2 fold change” value is on record?
A: The value was -0.116.

Q: Which “median log2 fold change” value does the source give for B8 here?
A: Its value is -0.289.

Q: How did the “median log2 fold change” value turn out when B9 was run?
A: Its value is -0.724.

Q: B10 was tested. Which “median log2 fold change” value did it give?
A: The value was -0.467.

Q: How did the “median log2 fold change” value turn out when B11 was run?
A: Its value is -0.37.

Q: For B12, which “median log2 fold change” value is on record?
A: The value was -0.416.

Q: Which “median log2 fold change” value does the source give for B13 here?
A: Its value is -0.418.

Q: Which “median log2 fold change” value does the source give for B14 here?
A: Its value is -0.277.

Q: How did the “median log2 fold change” value turn out when B15 was run?
A: The value was -0.0116.

Q: B16 was tested. Which “median log2 fold change” value did it give?
A: Its value is -0.606.
